# Data from PubChem BioAssay.
# The list shows a part of the results. A number with no mark means an inactive call. Calls of active or inactive are those of the source.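 The calls were made as follows, unless noted: active = mean inhibition of the reporter signal across four replicates at the single tested dose of 50% or more; inactive = the rest.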
# Test: HIF-2a driven luciferase blockers, single dose – luminescence, 786-0 RCC cells, confirmation (AID 651580;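 active = mean inhibition across four replicates of at least 40 percent at the single tested concentration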)
# Conditions: HIF-2a luciferase reporter luminescence, overnight, at 18.8 µM, stronger effect = higher value
row,SMILES,inhibition
1,O=C1C=C(c2ccc(Cl)cc2)C(=O)N1Nc1ccccc1,95.2% (active)
2,CN(C)CCNC(=O)c1cccc(-c2cnc3c(NC=O)cc(-c4cccc(C(F)(F)F)c4)cn23)c1,8.84%
3,OCCN1CCN(C(=S)c2ccc(-c3ccccc3)cc2)CC1,93% (active)
4,COc1ccc(CC(N)c2csc(NC(=O)Nc3ccc(C(C)C)cc3)n2)cc1 (configuration not stated),3.55%
5,CC[C@@H](C)[C@H](NC(=O)CCc1c(C)c2cc3c4c(oc3c(C)c2oc1=O)CCCC4)C(=O)O,68.5% (active)
6,O=C(Nc1ccccc1)c1nnsc1S(=O)(=O)c1ccc(Cl)cc1,47.1% (active)
7,O=S(=O)([N-]c1nc2ccccc2nc1-[n+]1ccc(Cc2ccccc2)cc1)c1ccc(Br)s1,-48.2%
8,CCOc1cc(/C=C(/C#N)c2ccc(Cl)cc2)cc(Cl)c1OCC(=O)O,98.1% (active)
9,CCOc1ccc(CNC(=O)C2CCCN(c3nnc(C)c4c(C)n(-c5ccccc5)nc34)C2)cc1 (configuration not stated),6.1%
10,COc1cc2c(cc1O)C(SC)=NC(C)(C)C2,2.51%
11,CCOC(=O)C(=Cc1ccccc1OC)C(=O)OCC,57.5% (active)
12,COc1ccc(-c2oc3ncnc(NCCCO)c3c2-c2ccc(OC)cc2)cc1,37.9%
13,CCN1CCC(O)(/C=C/c2ccc(C)cc2)C(C(=O)/C=C/c2ccc(C)cc2)C1 (configuration not stated),5.88%
14,Cc1cc(-c2n[nH]c(=S)n2/N=C/C(Br)=C/c2ccccc2)n[nH]1,22.8%
15,O=C(CN1CCN(C2CCS(=O)(=O)C2)CC1)N1N=C(c2ccc(Cl)cc2)CC1c1ccco1 (configuration not stated),-11%
16,O=C(CCl)N(Cc1cccc([N+](=O)[O-])c1)c1cccc(Cl)c1,62.8% (active)

# Test: HIF-1a luciferase reporter signal reduction – MiaPaCa-2 cells, single concentration, counter-screen for HIF-2a inhibitor project, confirmation (AID 651589)
# Conditions: MiaPaCa-2 HIF-1a luciferase reporter, desferoxamine, overnight; at 18.8 µM; stronger effect = higher value
row,SMILES,inhibition
1,O=C1C=C(c2ccc(Cl)cc2)C(=O)N1Nc1ccccc1,41%
2,CN(C)CCNC(=O)c1cccc(-c2cnc3c(NC=O)cc(-c4cccc(C(F)(F)F)c4)cn23)c1,106% (active)
3,OCCN1CCN(C(=S)c2ccc(-c3ccccc3)cc2)CC1,69.1% (active)
4,COc1ccc(CC(N)c2csc(NC(=O)Nc3ccc(C(C)C)cc3)n2)cc1 (configuration not stated),101% (active)
5,CC[C@@H](C)[C@H](NC(=O)CCc1c(C)c2cc3c4c(oc3c(C)c2oc1=O)CCCC4)C(=O)O,44.4%
6,O=C(Nc1ccccc1)c1nnsc1S(=O)(=O)c1ccc(Cl)cc1,-5.15%
7,O=S(=O)([N-]c1nc2ccccc2nc1-[n+]1ccc(Cc2ccccc2)cc1)c1ccc(Br)s1,79.1% (active)
8,CCOc1cc(/C=C(/C#N)c2ccc(Cl)cc2)cc(Cl)c1OCC(=O)O,91.2% (active)
9,CCOc1ccc(CNC(=O)C2CCCN(c3nnc(C)c4c(C)n(-c5ccccc5)nc34)C2)cc1 (configuration not stated),-3.66%
10,COc1cc2c(cc1O)C(SC)=NC(C)(C)C2,66.5% (active)
11,CCOC(=O)C(=Cc1ccccc1OC)C(=O)OCC,75.7% (active)
12,COc1ccc(-c2oc3ncnc(NCCCO)c3c2-c2ccc(OC)cc2)cc1,82.4% (active)
13,CCN1CCC(O)(/C=C/c2ccc(C)cc2)C(C(=O)/C=C/c2ccc(C)cc2)C1 (configuration not stated),105% (active)
14,Cc1cc(-c2n[nH]c(=S)n2/N=C/C(Br)=C/c2ccccc2)n[nH]1,105% (active)
15,O=C(CN1CCN(C2CCS(=O)(=O)C2)CC1)N1N=C(c2ccc(Cl)cc2)CC1c1ccco1 (configuration not stated),74.8% (active)
16,O=C(CCl)N(Cc1cccc([N+](=O)[O-])c1)c1cccc(Cl)c1,107% (active)
